Holding throughout (test): DAPPL (digital affinity profiling via proximity ligation, sequencing); 10 mM Tris-HCl pH 7.5, 50 mM NaCl, 1 mM DTT, 4% glycerol, room temperature, 30 min; GST-TFs on glutathione beads, 16-mer random dsDNA library, 0.1% formaldehyde crosslink after washing; high values mean tight binding
One experiment deals with T1, FLI1 (Homo sapiens, UniProt Q01543 1-452).
T1 sequence: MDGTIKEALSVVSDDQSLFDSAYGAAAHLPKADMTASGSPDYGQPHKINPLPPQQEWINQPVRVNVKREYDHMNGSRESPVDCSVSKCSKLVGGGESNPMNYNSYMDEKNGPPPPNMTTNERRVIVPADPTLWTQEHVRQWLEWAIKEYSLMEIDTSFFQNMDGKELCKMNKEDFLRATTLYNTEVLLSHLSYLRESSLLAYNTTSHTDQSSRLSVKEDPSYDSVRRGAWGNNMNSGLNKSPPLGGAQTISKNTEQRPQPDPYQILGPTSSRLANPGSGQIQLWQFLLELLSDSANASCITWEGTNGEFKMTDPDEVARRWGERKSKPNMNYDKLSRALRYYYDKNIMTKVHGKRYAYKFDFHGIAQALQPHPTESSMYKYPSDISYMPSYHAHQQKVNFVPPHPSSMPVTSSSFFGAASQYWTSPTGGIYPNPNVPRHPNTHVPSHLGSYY
Particulars: protein: recombinant; tags: N-terminal GST; dsDNA, one strand shown. In outline:
(§1)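 After expression in yeast as GST fusions, human transcription factors were bound to glutathione beads, DNA-barcoded and mixed with a tag-only sample. The pools were incubated with 200 nmole of a 16-mer random double-stranded DNA library in Tris/NaCl/DTT/glycerol buffer (30 min, room temperature), washed and crosslinked with 0.1% formaldehyde. Proximity ligation with BsaI/T4 ligase ran for 1 h at 37 °C, before PCR amplification and sequencing on an Illumina NextSeq500. Binding signal is a hexamer's read frequency for a factor divided by its frequency for the tag-only sample.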

The target of another experiment is T2, ELK1 (Homo sapiens, UniProt P19419 1-428).
T2 sequence: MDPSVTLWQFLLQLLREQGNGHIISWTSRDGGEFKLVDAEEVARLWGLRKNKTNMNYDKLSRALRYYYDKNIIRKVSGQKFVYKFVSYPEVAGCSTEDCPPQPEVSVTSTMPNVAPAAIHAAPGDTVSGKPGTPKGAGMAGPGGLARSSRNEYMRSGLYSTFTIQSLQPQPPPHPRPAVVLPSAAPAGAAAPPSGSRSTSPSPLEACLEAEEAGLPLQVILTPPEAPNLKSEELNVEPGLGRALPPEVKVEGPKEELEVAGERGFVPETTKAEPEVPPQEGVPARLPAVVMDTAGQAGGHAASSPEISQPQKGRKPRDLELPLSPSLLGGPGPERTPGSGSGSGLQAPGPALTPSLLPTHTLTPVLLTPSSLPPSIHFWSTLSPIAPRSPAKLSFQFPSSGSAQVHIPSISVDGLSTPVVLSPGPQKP
Particulars: protein: recombinant; tags: N-terminal GST; dsDNA, one strand shown. In outline:
as §1

A further experiment addresses T3, GABPA (Homo sapiens, UniProt Q06546 1-454).
T3 sequence: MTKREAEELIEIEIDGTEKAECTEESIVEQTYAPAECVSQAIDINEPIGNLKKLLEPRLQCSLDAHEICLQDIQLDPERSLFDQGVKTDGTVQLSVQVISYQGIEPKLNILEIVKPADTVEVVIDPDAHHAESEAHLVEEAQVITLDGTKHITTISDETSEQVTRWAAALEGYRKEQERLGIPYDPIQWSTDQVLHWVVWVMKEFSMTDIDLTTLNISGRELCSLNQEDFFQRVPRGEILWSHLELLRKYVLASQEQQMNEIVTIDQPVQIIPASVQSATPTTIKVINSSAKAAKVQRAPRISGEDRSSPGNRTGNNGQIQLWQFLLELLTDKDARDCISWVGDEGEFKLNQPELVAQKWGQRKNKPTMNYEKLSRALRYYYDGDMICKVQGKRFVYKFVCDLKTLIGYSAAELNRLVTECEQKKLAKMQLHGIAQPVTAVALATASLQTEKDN
Particulars: protein: recombinant; tags: N-terminal GST; dsDNA, one strand shown. The gist of the method: as §1

Another experiment addresses T4, ERG (Homo sapiens, UniProt P11308 1-479).
T4 sequence: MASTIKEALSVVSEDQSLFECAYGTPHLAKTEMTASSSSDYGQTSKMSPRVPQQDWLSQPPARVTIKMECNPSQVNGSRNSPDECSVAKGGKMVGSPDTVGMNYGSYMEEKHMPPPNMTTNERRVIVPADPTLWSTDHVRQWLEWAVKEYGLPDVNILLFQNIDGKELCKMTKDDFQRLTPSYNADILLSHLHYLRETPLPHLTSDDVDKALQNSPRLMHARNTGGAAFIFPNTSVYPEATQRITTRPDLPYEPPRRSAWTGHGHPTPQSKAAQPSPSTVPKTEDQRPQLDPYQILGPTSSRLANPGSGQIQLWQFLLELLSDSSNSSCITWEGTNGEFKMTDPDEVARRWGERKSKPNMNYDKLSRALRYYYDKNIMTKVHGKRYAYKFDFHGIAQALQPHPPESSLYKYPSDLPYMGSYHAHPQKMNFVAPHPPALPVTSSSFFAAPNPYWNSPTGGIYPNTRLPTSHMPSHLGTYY
The note with it: protein: recombinant; tags: N-terminal GST; dsDNA, one strand shown. In outline: as §1

A further experiment addresses ELF1 (Homo sapiens, UniProt P32519 1-619). Particulars: protein: recombinant; tags: N-terminal GST; dsDNA, one strand shown. The gist of the method: as §1
The next experiment has as its target T5, EHF (Homo sapiens, UniProt Q9NZC4 1-300).
T5 sequence: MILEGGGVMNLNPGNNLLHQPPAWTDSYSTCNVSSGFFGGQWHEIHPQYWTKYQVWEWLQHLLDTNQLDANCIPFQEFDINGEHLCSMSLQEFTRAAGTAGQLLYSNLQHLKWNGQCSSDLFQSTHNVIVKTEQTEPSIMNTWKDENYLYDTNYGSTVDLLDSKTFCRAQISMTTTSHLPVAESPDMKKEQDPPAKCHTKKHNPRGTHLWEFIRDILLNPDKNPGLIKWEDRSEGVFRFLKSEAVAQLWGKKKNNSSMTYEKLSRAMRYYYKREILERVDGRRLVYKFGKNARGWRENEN
Particulars: protein: recombinant; tags: N-terminal GST; dsDNA, one strand shown. In outline:
as §1

The target of another experiment is SPI1 (Homo sapiens, UniProt P17947 1-270). The note with it: protein: recombinant; tags: N-terminal GST; dsDNA, one strand shown. In outline: as §1
The next experiment has as its target SPIB (Homo sapiens, UniProt Q01892 1-262). Particulars: protein: recombinant; tags: N-terminal GST; dsDNA, one strand shown. The gist of the method: as §1
Another experiment has as its target T6, ELK3 (Homo sapiens, UniProt P41970 1-407).
T6 sequence: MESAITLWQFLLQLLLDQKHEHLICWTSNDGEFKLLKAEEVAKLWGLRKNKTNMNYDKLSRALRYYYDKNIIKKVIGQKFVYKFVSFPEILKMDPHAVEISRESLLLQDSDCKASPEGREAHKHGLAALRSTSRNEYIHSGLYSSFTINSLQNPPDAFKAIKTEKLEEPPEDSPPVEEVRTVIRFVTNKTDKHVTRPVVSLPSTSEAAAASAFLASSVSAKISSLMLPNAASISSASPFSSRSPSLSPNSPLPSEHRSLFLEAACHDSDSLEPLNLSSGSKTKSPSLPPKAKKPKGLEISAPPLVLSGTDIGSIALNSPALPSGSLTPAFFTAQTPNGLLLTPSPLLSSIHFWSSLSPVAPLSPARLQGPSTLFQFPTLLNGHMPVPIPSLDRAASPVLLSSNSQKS
Particulars: protein: recombinant; tags: N-terminal GST; dsDNA, one strand shown. In outline:
as §1

Another experiment has as its target T7, FEV (Homo sapiens, UniProt Q99581 1-238).
T7 sequence: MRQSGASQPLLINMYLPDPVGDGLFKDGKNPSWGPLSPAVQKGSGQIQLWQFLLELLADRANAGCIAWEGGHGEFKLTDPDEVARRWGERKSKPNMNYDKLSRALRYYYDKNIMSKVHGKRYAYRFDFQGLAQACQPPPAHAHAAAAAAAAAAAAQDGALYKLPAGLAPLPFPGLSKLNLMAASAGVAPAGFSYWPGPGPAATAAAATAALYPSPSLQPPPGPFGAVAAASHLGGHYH
The note with it: protein: recombinant; tags: N-terminal GST; dsDNA, one strand shown. In outline: as §1

The target in a further experiment is ETV5 (Homo sapiens, UniProt P41161 1-510). Particulars: protein: recombinant; tags: N-terminal GST; dsDNA, one strand shown. The gist of the method:
as §1

A further experiment concerns the target HSF1 (Homo sapiens, UniProt Q00613 1-529). Particulars: protein: recombinant; tags: N-terminal GST; chain copies: 3; dsDNA, one strand shown. The gist of the method: as §1
Another experiment has as its target T8, SPIC (Homo sapiens, UniProt Q8N5J4 1-248).
T8 sequence: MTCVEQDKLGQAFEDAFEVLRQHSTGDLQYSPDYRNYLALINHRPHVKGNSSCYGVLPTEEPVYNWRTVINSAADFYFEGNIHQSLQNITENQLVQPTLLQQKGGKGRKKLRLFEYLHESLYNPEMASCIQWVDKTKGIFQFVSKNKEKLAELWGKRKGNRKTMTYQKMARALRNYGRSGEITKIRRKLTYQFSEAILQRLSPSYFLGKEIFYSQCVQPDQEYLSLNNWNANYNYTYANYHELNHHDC
Particulars: protein: recombinant; tags: N-terminal GST; dsDNA, one strand shown. The gist of the method: as §1

For the next experiment, the target named is ELF4 (Homo sapiens, UniProt Q99607 1-663). Particulars: protein: recombinant; tags: N-terminal GST; dsDNA, one strand shown. The gist of the method: as §1
ELF4, sequence (Q99607 whole entry): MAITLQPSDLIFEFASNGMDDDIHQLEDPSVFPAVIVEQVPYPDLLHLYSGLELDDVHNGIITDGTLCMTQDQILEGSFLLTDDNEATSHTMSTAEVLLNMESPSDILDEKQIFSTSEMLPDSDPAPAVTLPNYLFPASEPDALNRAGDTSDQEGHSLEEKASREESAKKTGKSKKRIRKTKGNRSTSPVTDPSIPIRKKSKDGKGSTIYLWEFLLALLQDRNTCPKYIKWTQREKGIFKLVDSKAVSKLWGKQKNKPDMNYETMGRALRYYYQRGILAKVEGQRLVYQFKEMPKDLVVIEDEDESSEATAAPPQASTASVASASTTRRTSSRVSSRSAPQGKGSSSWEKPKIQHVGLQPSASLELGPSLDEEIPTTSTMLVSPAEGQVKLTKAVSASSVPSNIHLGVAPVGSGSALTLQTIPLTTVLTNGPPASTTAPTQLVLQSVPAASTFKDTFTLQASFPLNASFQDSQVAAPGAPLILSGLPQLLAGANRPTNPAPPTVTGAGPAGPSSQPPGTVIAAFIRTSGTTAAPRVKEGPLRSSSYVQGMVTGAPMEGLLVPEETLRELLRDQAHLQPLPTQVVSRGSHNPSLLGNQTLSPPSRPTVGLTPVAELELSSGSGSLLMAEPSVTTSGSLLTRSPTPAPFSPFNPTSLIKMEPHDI
Another experiment deals with T9, ELK4 (Homo sapiens, UniProt P28324-2 1-405).
T9 sequence: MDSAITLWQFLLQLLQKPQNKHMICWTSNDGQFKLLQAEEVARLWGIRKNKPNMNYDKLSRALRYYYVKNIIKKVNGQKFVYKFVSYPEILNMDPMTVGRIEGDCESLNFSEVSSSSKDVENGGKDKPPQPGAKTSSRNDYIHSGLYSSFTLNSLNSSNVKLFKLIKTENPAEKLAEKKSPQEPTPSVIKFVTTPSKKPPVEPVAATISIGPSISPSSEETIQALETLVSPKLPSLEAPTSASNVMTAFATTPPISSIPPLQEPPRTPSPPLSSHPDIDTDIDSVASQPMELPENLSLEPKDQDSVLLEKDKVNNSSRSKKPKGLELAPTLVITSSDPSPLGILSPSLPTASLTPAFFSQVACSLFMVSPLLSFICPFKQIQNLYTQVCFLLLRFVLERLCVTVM
Particulars: protein: recombinant; tags: N-terminal GST; dsDNA, one strand shown. The gist of the method:
as §1

In another experiment the target is T10, ETV2 (Homo sapiens, UniProt O00321 1-342).
T10 sequence: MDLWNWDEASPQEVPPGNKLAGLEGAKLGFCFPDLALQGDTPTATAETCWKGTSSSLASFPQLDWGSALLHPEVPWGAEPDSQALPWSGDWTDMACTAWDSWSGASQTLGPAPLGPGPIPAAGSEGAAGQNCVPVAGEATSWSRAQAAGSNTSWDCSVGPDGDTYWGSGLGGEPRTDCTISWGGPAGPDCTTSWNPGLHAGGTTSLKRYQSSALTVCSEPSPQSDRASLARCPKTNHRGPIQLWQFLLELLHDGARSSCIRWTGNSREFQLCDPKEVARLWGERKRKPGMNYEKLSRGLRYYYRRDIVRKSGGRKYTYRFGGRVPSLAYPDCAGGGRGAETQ
The note with it: protein: recombinant; tags: N-terminal GST; dsDNA, one strand shown. In outline:
as §1

In a further experiment the target is T11, ELF3 (Homo sapiens, UniProt P78545 1-371).
T11 sequence: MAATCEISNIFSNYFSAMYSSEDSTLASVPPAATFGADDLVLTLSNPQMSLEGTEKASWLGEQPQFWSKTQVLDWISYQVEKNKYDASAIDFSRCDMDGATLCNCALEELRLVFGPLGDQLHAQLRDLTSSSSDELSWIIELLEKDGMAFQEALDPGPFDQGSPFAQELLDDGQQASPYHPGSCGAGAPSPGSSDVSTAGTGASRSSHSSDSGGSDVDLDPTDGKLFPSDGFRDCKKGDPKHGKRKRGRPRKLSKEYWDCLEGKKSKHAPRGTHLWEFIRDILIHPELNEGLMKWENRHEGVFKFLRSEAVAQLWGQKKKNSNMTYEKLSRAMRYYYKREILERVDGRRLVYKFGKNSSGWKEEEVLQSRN
Particulars: protein: recombinant; tags: N-terminal GST; dsDNA, one strand shown. The gist of the method: as §1

A further experiment addresses ETV1 (Homo sapiens, UniProt P50549 1-477). The note with it: protein: recombinant; tags: N-terminal GST; dsDNA, one strand shown. The gist of the method: as §1

ETV5, sequence (P41161 whole entry): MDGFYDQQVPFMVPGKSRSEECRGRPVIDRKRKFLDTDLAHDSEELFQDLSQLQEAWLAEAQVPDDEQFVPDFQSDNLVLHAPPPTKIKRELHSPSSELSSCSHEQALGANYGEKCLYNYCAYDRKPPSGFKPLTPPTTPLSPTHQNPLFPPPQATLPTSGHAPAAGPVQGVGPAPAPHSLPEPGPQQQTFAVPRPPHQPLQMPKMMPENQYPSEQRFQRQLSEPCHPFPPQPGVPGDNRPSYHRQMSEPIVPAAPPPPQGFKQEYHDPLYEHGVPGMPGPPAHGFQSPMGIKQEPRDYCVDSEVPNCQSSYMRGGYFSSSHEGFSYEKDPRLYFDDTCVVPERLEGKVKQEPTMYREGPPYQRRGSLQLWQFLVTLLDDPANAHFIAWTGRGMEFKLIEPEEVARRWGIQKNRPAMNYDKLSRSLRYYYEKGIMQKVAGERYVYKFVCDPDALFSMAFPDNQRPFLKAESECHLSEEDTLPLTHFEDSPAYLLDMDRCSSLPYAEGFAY
HSF1, sequence (Q00613 whole entry): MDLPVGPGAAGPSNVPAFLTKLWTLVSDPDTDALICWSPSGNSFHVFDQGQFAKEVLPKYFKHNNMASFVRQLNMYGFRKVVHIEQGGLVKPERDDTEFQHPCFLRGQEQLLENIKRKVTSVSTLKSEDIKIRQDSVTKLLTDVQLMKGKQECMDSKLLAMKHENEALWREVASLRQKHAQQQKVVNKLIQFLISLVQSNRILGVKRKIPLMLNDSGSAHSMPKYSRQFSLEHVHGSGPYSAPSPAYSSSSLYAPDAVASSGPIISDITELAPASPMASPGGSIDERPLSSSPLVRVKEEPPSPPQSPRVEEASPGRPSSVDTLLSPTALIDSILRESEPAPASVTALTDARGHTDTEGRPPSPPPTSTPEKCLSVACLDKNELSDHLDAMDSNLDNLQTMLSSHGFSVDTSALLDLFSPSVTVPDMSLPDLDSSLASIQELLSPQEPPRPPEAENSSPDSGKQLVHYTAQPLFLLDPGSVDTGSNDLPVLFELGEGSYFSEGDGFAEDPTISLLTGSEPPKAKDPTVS
ELF1, sequence (P32519 whole entry): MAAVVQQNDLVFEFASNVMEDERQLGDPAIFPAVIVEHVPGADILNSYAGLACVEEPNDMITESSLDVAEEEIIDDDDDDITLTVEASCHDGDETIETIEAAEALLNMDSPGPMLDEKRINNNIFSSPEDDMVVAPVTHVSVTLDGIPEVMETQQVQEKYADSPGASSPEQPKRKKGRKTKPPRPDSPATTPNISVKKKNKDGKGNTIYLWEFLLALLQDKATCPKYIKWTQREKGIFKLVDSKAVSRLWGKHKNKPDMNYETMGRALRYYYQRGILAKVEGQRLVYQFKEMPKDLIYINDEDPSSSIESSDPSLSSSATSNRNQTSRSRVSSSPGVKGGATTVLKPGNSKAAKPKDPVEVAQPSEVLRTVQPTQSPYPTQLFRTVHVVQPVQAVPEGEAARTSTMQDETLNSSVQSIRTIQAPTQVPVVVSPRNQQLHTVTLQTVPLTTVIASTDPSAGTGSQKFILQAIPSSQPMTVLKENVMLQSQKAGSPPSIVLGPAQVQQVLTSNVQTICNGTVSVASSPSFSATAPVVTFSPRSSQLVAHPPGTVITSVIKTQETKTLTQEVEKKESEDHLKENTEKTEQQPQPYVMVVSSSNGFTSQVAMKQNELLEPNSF
SPIB, sequence (Q01892 whole entry): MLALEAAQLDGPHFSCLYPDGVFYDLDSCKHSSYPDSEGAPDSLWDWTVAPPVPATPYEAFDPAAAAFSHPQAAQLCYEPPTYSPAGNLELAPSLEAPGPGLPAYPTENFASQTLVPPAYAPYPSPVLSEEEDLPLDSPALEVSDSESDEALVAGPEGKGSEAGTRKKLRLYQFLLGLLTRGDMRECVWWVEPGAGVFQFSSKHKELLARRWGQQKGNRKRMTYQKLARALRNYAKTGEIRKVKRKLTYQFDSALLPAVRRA
ETV1, sequence (P50549 whole entry): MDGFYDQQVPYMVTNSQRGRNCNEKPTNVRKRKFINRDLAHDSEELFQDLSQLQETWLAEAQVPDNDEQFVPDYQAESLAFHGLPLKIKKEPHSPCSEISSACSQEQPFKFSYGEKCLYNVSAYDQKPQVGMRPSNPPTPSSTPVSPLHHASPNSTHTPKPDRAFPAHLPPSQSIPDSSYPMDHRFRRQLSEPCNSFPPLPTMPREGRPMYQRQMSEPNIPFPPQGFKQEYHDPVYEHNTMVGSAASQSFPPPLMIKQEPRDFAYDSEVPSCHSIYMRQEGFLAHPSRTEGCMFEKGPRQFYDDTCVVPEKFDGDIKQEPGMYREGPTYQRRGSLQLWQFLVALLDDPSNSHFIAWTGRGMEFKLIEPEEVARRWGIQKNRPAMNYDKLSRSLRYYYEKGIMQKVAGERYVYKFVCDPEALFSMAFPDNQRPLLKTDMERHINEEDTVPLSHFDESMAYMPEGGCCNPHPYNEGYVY

In the case of ATGTCC, the binding signal was 1.56 fold enrichment (6-mer frequency, TF over GST control) with FLI1; 1.53 fold enrichment (6-mer frequency, TF over GST control) in the experiment with ELK1; 1.54 fold enrichment (6-mer frequency, TF over GST control) with GABPA; 1.75 fold enrichment (6-mer frequency, TF over GST control) with ERG; 1.58 fold enrichment (6-mer frequency, TF over GST control) in the experiment with ELF1; 1.54 fold enrichment (6-mer frequency, TF over GST control) with EHF. Further, the binding signal with SPI1 is 1.35 fold enrichment (6-mer frequency, TF over GST control); in the experiment with SPIB, 1.55 fold enrichment (6-mer frequency, TF over GST control); in the experiment with ELK3, 1.75 fold enrichment (6-mer frequency, TF over GST control); with FEV it was 1.84 fold enrichment (6-mer frequency, TF over GST control); in the experiment with ETV5 it was 1.62 fold enrichment (6-mer frequency, TF over GST control); with HSF1, 1.03 fold enrichment (6-mer frequency, TF over GST control). Besides, the binding signal is 1.54 fold enrichment (6-mer frequency, TF over GST control) with SPIC; 1.51 fold enrichment (6-mer frequency, TF over GST control) in the experiment with ELF4; 1.57 fold enrichment (6-mer frequency, TF over GST control) with ELK4; 1.77 fold enrichment (6-mer frequency, TF over GST control) with ETV2; 1.85 fold enrichment (6-mer frequency, TF over GST control) with ELF3; 1.66 fold enrichment (6-mer frequency, TF over GST control) in the experiment with ETV1.

(Values after paper PMC7862700, “An all-to-all approach to the identification of sequence-specific readers for epigenetic DNA modifications on cytosine”.)
